# An excerpt weighted towards active compounds, which were near 1.1% of everything screened.
# IDH1 R132H inh: human IDH1 R132H inhibition; O75874; IDH1-R132H enzyme, NADPH consumption, diaphorase/resazurin fluorescence; Potency, µM (series often up to 76.6 µM), for the others: at the highest dose activity change, negative = inhibition, actives largely listed as inhibitors; 0.093% of 390,000 active; AID 602179; also: potency is read from the fitted curve at half-maximal effect; % is scaled to controls: 0 for no effect and ±100 for the full control effect; nearly all actives have a fitted effect of over 65% in size
#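 IDH1-R132H (0.5 ug/mL) preincubated 30 min with compound, then NADPH (0.016 mM) and alpha-KG (2 mM) added; 80 min at RT, pH 7.5. Remaining NADPH coupled via diaphorase/resazurin to fluorescence (540/590 nm); concentration-response curves normalized to no-enzyme control.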
# Eya2 inh: blocks the phosphatase activity of human Eya2. O00167. recombinant Eya2, OMFP fluorescence dephosphorylation (OMFP is methylfluorescein phosphate). Potency, µM (top dose mostly 76.9 µM), for inactives: top-dose activity, negative = inhibition, usual class: inhibitors. 0.006% of 330,000 active. AID 488837; also: potency is read from the fitted curve at half-maximal effect; % is scaled to controls: 0 for no effect and ±100 for the full control effect
#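 Eya2 protein (added as 0.2 uM solution) was preincubated with compound for 10 min at ambient temperature in 50 mM HEPES pH 7.5, 50 mM NaCl, 5 uM MgCl2, 0.05% BSA, 1 mM DTT. OMFP (added at 50 uM) then reacted 10 min; fluorescence read at 485/525 nm.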
# TrxR1 substrate: is turned over as a substrate by rat TrxR1; O89049; purified TrxR1 substrate turnover, NADPH consumption readout; Potency, µM (highest dose often 114 µM), for the others: top-dose activity change, negative = substrate turnover; 0.01% of 390,000 active; AID 588456; also: potency is read from the fitted curve at half-maximal effect; % is scaled to controls: 0 for no effect and ±100 for the full control effect; nearly all actives have a fitted effect of over 50% in size
# Target sequence (O89049 whole entry, looked up): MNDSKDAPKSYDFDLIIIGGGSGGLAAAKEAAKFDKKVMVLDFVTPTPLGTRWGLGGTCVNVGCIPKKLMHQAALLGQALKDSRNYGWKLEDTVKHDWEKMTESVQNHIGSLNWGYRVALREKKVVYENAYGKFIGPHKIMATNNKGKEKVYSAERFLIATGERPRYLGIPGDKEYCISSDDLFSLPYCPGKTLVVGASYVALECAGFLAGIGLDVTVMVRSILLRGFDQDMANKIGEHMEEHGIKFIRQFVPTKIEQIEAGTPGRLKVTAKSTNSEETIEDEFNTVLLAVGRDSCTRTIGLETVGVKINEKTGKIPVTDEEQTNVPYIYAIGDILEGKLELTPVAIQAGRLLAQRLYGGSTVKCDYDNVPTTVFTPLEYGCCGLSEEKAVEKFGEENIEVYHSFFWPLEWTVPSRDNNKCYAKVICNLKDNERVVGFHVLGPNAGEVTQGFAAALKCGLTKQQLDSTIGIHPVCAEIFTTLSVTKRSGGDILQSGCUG
#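 Rat TrxR1, dispensed at 90 nM, was prereduced with 400 uM NADPH (final) for 5 min at ~22 deg C, then incubated with compound 15 min before 400 uM selenite. A first-read NADPH fluorescence drop versus no-compound background flagged substrates.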
# rTrxR1 inhibitor: rat TrxR1 inhibition. 1% of 390,000 active. Potency, µM (series often up to 114 µM), for the others: at the top dose activity change, negative = inhibition, most hits filed as inhibitors. recombinant rTrxR1, NADPH fluorescence consumption, selenite substrate; also: potency is read from the fitted curve at half-maximal effect; % is scaled to controls: 0 for no effect and ±100 for the full control effect; nearly all actives have a fitted effect of over 65% in size
#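 Rat TrxR1 (90 nM in the dispensed reagent) was pre-reduced with 400 uM NADPH for 5 min at room temperature, then incubated with compound for 15 min. After 400 uM selenite was added, NADPH fluorescence (Ex 340/Em 450 nm) was followed for 8 min.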
# RGS4 inhibitor: human RGS4 inhibition; P49798; Transcreener GDP fluorescence polarization, RGS4-accelerated GTP hydrolysis; Potency, µM (series often up to 114 µM), inactives show at the highest dose activity change, negative = inhibition, actives largely listed as inhibitors; 0.039% of 390,000 active; AID 504845; also: potency is read from the fitted curve at half-maximal effect; % is scaled to controls: 0 for no effect and ±100 for the full control effect; nearly all actives have a fitted effect of over 75% in size
#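 MLSMR compounds (23 nl, pin-transferred) preincubated 10 min at room temperature with a 500nM (2x) first reagent, then RGS4 at 900nM (2x) plus Transcreener GDP mix added; fluorescence polarization (620/688 nm) read before and after 90 min at 30 °C.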
# Resorufin autofl: interferes with resorufin fluorescence in IDH1 counter-screen | AID 623980 | shares compounds with IDH1 R132H inh | Resorufin detection reagent fluorescence interference, cell-free | 750 tested, under 10 active | inhibition of signal, % at 51.2 µM;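 also: 0% = wells with normal resorufin and full inhibition = wells lacking resorufin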
# WT IDH1 inh: inhibits human wild-type IDH1, mutant selectivity check. 9% of 750 active. WT IDH1 enzyme, NADPH diaphorase/resazurin fluorescence. AID 623995. Potency, µM (top dose mostly 115 µM), for inactives: at the top dose activity change, negative = inhibition, actives largely listed as inhibitors. shares compounds with IDH1 R132H inh;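 also: potency is read from the fitted curve at half-maximal effect; 0% = full WT IDH1 enzyme control and full inhibition = no enzyme wells; nearly all actives have a fitted effect of over 55% in size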
# mIDH1 confirm: mutant IDH1 (human) inhibition, confirmed; Potency, µM (series often up to 76.6 µM), for the others: at the highest dose activity change, negative = inhibition, actives largely listed as inhibitors; AID 624002; 83% of 750 active; shares compounds with IDH1 R132H inh; IDH1 R132H enzyme, NADPH diaphorase/resazurin fluorescence; also: potency is read from the fitted curve at half-maximal effect; nearly all actives have a fitted effect of over 50% in size
# Starred values were filed as active, the others as inactive; ? = inconclusive; / = no result shown; [ ] = dose if it differs, or a comment. Calls follow the shape of the dose curve; as a rule, active = well fitted curve in the direction sought with a large enough effect; inconclusive = small, poorly fitted or top-dose-only effect, or another doubt; inactive = no such curve, though single readings can be large; an effect the other way counts as inactive or inconclusive.
SMILES,IDH1 R132H inh,Eya2 inh,TrxR1 substrate,rTrxR1 inhibitor,RGS4 inhibitor,Resorufin autofl,WT IDH1 inh,mIDH1 confirm
C#CCOCCOCCOCCNc1nc(N2CCN(C(=O)[C@H](CCCCN)n3cc(C(N)COC(=O)C(F)(F)F)nn3)CC2)nc(N2CCN(C(=O)[C@H](CCCCN)n3cc(C(N)CC(C)C)nn3)CC2)n1 (stereo partly specified),/,-2%,/,/,/,/,/,/
CC(CCc1ccccc1)NC(=O)COC(=O)c1ccc(S(C)(=O)=O)c([N+](=O)[O-])c1 (stereo unspecified),?,-4%,2%[57.1 µM],0.79µM*,-12%,-3,2%,?
Cc1ccccc1NCC(=O)c1ccc(Br)cc1,?,2%,8%,8%,-4%,2,103%,45µM*
COc1ccc(-c2nc3c4ccccc4n(CC(=O)Nc4ccc(C(C)C)cc4)c(=O)n3n2)cc1,2%,/,5%[57.1 µM],35%[57.1 µM],1%,/,/,/
CC/C(=C\C1CCCCC1)C(NP(=O)(c1ccccc1)c1ccccc1)c1ccccc1 (stereo unspecified),28µM*,-2%,0%,7%,-32%,-7,1%,22µM*
COc1ccc(C)cc1N(C(=O)c1snc(C(N)=O)c1N)C(C(=O)NC1CCCC1)c1ccc(F)cc1 (stereo unspecified),?,-6%,24%,35%,0%,4,1%,16µM*
CCOC(=O)CSC1=C(C#N)C(c2ccccc2OCC)C(C#N)C(=O)N1 (stereo unspecified),46µM*,4%,-5%,-13%,-4%,-1,84%,50µM*
C/C(=C\c1cccc(Br)c1)C(=O)c1c(C)cc(C)[nH]c1=O,-4%,11%,-5%,6%,12%,/,/,/
CCOc1ccc2c(c1)C(NC(C)=O)C(=O)N2CCN1CCOCC1 (stereo unspecified),29µM*,-29%,7%,10%,?,3,79µM*,25µM*
Cc1ccc(S(=O)(=O)N(C)C)cc1-n1c(SCC(=O)Nc2ccc(F)c(F)c2F)nc2ccccc2c1=O,-3%,-1%,1%,8%,-3%,/,/,/
C#CCOCCOCCOCCNc1nc(N2CCN(C(=O)[C@H](CCCCN)n3cc([C@@H](N)[C@H](C)CC)nn3)CC2)nc(N2CCN(C(=O)[C@H](CCC(=O)O)n3cc([C@@H](N)CCCCN)nn3)CC2)n1,12%,-3%,7%,?,-8%,/,/,/
CCOC(=O)c1cnc(SCC(=O)OCC(=O)NC2CCS(=O)(=O)C2)nc1N (stereo unspecified),-1%,31%,1%,1%,12%,/,/,/
CN(C)c1ccc(C=c2c3ccccc3n3c2cc(-c2ccccc2)[n+]3C)cc1,-1%,/,1%[11.4 µM],6%[11.4 µM],-35%,/,/,/
CC1=NOC(=O)/C1=C\c1ccc(-c2ccc(Br)cc2)o1,21µM*,16%,-5%[57.1 µM],-33%,?,1,?,22µM*
c1ccc(-n2c(-c3cccs3)nc3nc4ccccc4nc32)cc1,1%,-8%,52%,22%,8%,/,/,/
CCC(O)CNC(=O)NC(=C(Cl)Cl)c1ccc(C)c(F)c1 (stereo unspecified),16%,3%,2%,0%,20%,/,/,/
COc1ccc(O)c(C(=O)c2cnn(-c3ccc(Cl)cc3)c2)c1,-1%,-14%,9%[57.1 µM],29%[57.1 µM],-5%,/,/,/

# Screening results (PubChem BioAssay)
